Each structure is given as a SMILES string. Inconclusive results are not listed. Entries that show only a call come without a potency. Calls of active or inactive are those of the source. Unless noted, calls follow the shape of the dose curve; as a rule, active = well fitted cell-killing curve with a large enough effect in the repeat runs (not every such curve was filed as active); inconclusive = weak or mixed curves, or effect the other way; inactive = no such curve, though single readings can be large or run the other way.

Sequence of Bile acid receptor (Homo sapiens) (Q96RI1 whole entry, looked up): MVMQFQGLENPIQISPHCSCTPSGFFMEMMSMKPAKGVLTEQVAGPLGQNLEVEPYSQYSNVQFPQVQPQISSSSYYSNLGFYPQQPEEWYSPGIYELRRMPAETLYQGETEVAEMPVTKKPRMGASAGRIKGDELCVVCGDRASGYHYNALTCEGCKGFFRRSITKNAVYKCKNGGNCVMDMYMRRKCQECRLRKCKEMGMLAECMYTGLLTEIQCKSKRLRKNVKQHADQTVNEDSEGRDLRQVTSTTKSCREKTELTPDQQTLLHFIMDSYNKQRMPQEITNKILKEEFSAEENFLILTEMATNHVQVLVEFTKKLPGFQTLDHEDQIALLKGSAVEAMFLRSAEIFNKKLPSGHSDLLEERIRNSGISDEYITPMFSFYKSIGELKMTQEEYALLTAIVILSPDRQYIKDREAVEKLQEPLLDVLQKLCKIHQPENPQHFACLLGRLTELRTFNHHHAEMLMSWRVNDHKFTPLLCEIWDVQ

The first assay concerns the target Bile acid receptor (Homo sapiens) (UniProt Q96RI1). As to the kind of experiment: qHTS assay to identify small molecule agonists of the farnesoid-X-receptor (FXR) signaling pathway (AID 743220; active = well fitted activation curve with a large enough effect in the signal ratio in the repeat runs, not every such curve was filed as active; the % refers to the signal ratio). The note with it: HEK293T FXR-UAS-bla, beta-lactamase FRET ratio, 16 h; series mostly up to 62.6 µM. In short, it runs like this:
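Beta-lactamase reporter under UAS control in GeneBLAzer FXR HEK 293T cells (5000/well) measured with LiveBLAzer FRET substrate after 2 h at room temperature. Compound exposure lasted 16 h at 37C.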
(In general: qHTS replaces the single test concentration by a dilution series.)
As for `CCCCOCC(C)OCC(C)O` (centres undefined), the outcome was inactive.

`COc1cc(O)cc(O)c1`: the result was inactive.

`c1ccc(CCCc2ccccn2)cc1`: the result was inactive.

For the molecule `CC1=CCC2C(C1)C2(C)C` (centres undefined), the result was inactive.

As to `NC(=O)c1c(Cl)cccc1Cl`, the outcome was inactive.

For the molecule `C=CCn1c(=O)n([C@@H]2O[C@H](CO)[C@@H](O)[C@H]2O)c2nc(N)[nH]c(=O)c21`, the outcome was inactive.

With `CCCC(C)C(=O)O` (centres undefined), the result was inactive.

As for `NS(=O)(=O)c1cc(C2(O)NC(=O)c3ccccc32)ccc1Cl` (centres undefined), the result was inactive.

For `C=CC(=O)N1CCOCC1`, the outcome was inactive.

Tested on in the next assay: not listed separately
The assay is described as follows: qHTS assay to identify small molecule antagonists of the farnesoid-X-receptor (FXR) signaling pathway - cell viability counter screen (AID 743221). Also: nearly all actives have a fitted effect of over 50% in size. The note with it: FXR-bla HEK293T viability, CellTiter-Glo luminescence, 16 h; series mostly up to 62.6 µM. In a few lines:
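GeneBLAzer FXR-UAS-bla HEK 293T cells, compound plus chenodeoxycholic acid (50 uM final), 16 h at 37 C. CellTiter-Glo added to the same wells after the beta-lactamase read; luminescence read after 30 min at room temperature as viability.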
Regarding `Nc1cc(C(Cl)=C(Cl)Cl)c(S(N)(=O)=O)cc1S(N)(=O)=O`, the Potency result was “inactive”.

As for `C=CC(=O)OCCCCCC`, the Potency result was “inactive”.

Consider `CC(C)=CC(=O)O`, for which the Potency result was “inactive”.

As for `CN(C)CCOC(c1ccc(Cl)cc1)c1ccccn1` (centres undefined), the Potency result is “inactive”.

On to `Cc1ccc(N)cc1[N+](=O)[O-]`, for which the Potency result is “inactive”.

Take `Cc1nccn1CC1CCc2c(c3ccccc3n2C)C1=O` (centres undefined): the Potency result is “inactive”.

As for `C=C(C)C(=O)OCCC(C)OC(=O)C(=C)C` (centres undefined), the Potency entry is “inactive”.

As for `CCCCCCCCCCCCCCCCCCOCC(O)CO` (centres undefined), the Potency result is “inactive”.

`Cc1ccccc1C(=O)O`: the Potency result was “inactive”.

Take `CCN(CC)C(=O)c1ccc(O)c(OC)c1`: the Potency result was “inactive”.

Consider `C#CC(C)(O)CC(C)C` (centres undefined), for which the Potency entry is “inactive”.

For the molecule `CCCCCCCCC=O`, the Potency entry was “inactive”.

For `CO`, the Potency entry is “inactive”.

`COc1cc(O)cc(O)c1`: the Potency entry was “inactive”.

Take `COc1cc(C(=O)N2CCOCC2)cc(OC)c1OC`: the Potency result was “inactive”.

Take `CCCCc1ccc2cccc(S(=O)(=O)O)c2c1`: the Potency result is “inactive”.

For the molecule `Nc1ncnc2c1ncn2Cc1c(F)cccc1Cl`, the Potency result is “inactive”.

Regarding `c1ccc(CCCc2ccccn2)cc1`, the Potency result is “inactive”.

In the case of `O=C(CCOCCOCCOCCOCCC(=O)Nc1c(I)cc(I)c(C(=O)O)c1I)Nc1c(I)cc(I)c(C(=O)O)c1I`, the Potency result was “inactive”.

Take `CC1=CCC2C(C1)C2(C)C` (centres undefined): the Potency entry was “inactive”.

Turning to `C=C(C)[C@H]1CC=C(C)CC1`, the Potency result was “inactive”.

On to `CC(C)c1ccc2oc3nc(N)c(C(=O)O)cc3c(=O)c2c1`, for which the Potency entry is “inactive”.

As for `Cc1c(C)n(CCN(C)C)c2ccc(C(=O)OCCN(C)C)cc12`, the Potency result was “inactive”.

With `NC(=O)c1c(Cl)cccc1Cl`, the Potency result is “inactive”.

Regarding `C1CCCCCCCCCCC1`, the Potency entry was “inactive”.

As to `CCCC(C)C(=O)O` (centres undefined), the Potency entry was “inactive”.

For the molecule `C=CC(=O)N1CCOCC1`, the Potency entry was “inactive”.

For `CCCCCCCCCCC1CO1` (centres undefined), the Potency result was “inactive”.

As to `OC1OC[C@@H](O)[C@H](O)[C@H]1O` (some centres undefined), the Potency entry is “inactive”.

Turning to `CC(C)=CCC/C(C)=C/C(=O)O`, the Potency result is “inactive”.

Values taken from PubChem BioAssay (Tox21).
